From the supplement of paper PMC6089552
The campaign covered roughly 3,200 compounds. About 300 (9.4%) showed activity. For the sample, actives were picked, then their nearest neighbours and some compounds at random. Unmarked numbers belong to inactive results.

System: A673/TR/shEF
Assay: cell viability (LOESS-normalised, relative to median of negative controls) (log2 ratio); higher = more viable cells (less compound effect), active = hit call of the paper (over 3 MAD below the median)
Conditions: treatment time: 72 h
How it was run: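 A673/TR/shEF Ewing sarcoma cells (1,500 per well, 384-well plates) were grown with or without doxycycline to induce EWS-FLI1 shRNA knockdown, starting 24 h before compounds. Library compounds at two or more concentrations, with DMSO controls, were added for three days. Cell viability was read by CellTiter-Glo luminescence on an Envision reader, then LOESS-corrected per plate, divided by the median of negative controls and log2-transformed. Hits were wells at least three median absolute deviations from the median of all screened wells.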

[1] = 0.25 µM, library screen: screen1, EWS-FLI1 expression: high (no doxycycline)
[2] = 0.25 µM, library screen: screen1, EWS-FLI1 expression: low (doxycycline-induced shRNA knockdown)
[3] = 2.5 µM, library screen: screen1, EWS-FLI1 expression: high (no doxycycline)
[4] = 2.5 µM, library screen: screen1, EWS-FLI1 expression: low (doxycycline-induced shRNA knockdown)
[5] = 0.025 µM, library screen: screen1, EWS-FLI1 expression: high (no doxycycline)
[6] = 0.025 µM, library screen: screen1, EWS-FLI1 expression: low (doxycycline-induced shRNA knockdown)
[7] = 25 µM, library screen: screen1, EWS-FLI1 expression: high (no doxycycline)
[8] = 25 µM, library screen: screen1, EWS-FLI1 expression: low (doxycycline-induced shRNA knockdown)
[9] = 0.103 µM, library screen: screen3, EWS-FLI1 expression: high (no doxycycline)
[10] = 0.103 µM, library screen: screen3, EWS-FLI1 expression: low (doxycycline-induced shRNA knockdown)
[11] = 0.308 µM, library screen: screen3, EWS-FLI1 expression: high (no doxycycline)
[12] = 0.308 µM, library screen: screen3, EWS-FLI1 expression: low (doxycycline-induced shRNA knockdown)
[13] = 0.926 µM, library screen: screen3, EWS-FLI1 expression: high (no doxycycline)
[14] = 0.926 µM, library screen: screen3, EWS-FLI1 expression: low (doxycycline-induced shRNA knockdown)
[15] = 2.8 µM, library screen: screen3, EWS-FLI1 expression: high (no doxycycline)
[16] = 2.8 µM, library screen: screen3, EWS-FLI1 expression: low (doxycycline-induced shRNA knockdown)
[17] = 8.3 µM, library screen: screen3, EWS-FLI1 expression: high (no doxycycline)
[18] = 8.3 µM, library screen: screen3, EWS-FLI1 expression: low (doxycycline-induced shRNA knockdown)
[19] = 25 µM, library screen: screen3, EWS-FLI1 expression: high (no doxycycline)
[20] = 25 µM, library screen: screen3, EWS-FLI1 expression: low (doxycycline-induced shRNA knockdown)
[21] = 0.25 µM, library screen: screen2, EWS-FLI1 expression: high (no doxycycline)
[22] = 0.25 µM, library screen: screen2, EWS-FLI1 expression: low (doxycycline-induced shRNA knockdown)
[23] = 2.5 µM, library screen: screen2, EWS-FLI1 expression: high (no doxycycline)
[24] = 2.5 µM, library screen: screen2, EWS-FLI1 expression: low (doxycycline-induced shRNA knockdown)

## CC(C(=O)O)N1C(=O)C(=Cc2cccnc2)SC1=S (configuration not stated)
[1]
  cell viability (log2): -0.0281
[2]
  cell viability (log2): 0.0107
[3]
  cell viability (log2): 0.0923
[4]
  cell viability (log2): -0.0695

## C=CC1=C(C)/C(=C/c2[nH]c(Cc3[nH]c(/C=C4\NC(=O)C(C)=C4C=C)c(C)c3CCC(=O)O)c(CCC(=O)O)c2C)NC1=O
[1]
  cell viability (log2): 0.0132
[2]
  cell viability (log2): 0.0277
[3]
  cell viability (log2): 0.0983
[4]
  cell viability (log2): 0.128

## S=c1[nH]nc(COc2ccc(Cl)cc2Cl)n1-c1ccccc1
[1]
  cell viability (log2): 0.00963
[2]
  cell viability (log2): 0.148
[3]
  cell viability (log2): 0.0937
[4]
  cell viability (log2): 0.0872

## C[C@@H]1CC[C@@]2(OC1)O[C@H]1C[C@H]3[C@@H]4CC[C@H]5C[C@@H](O)CC[C@]5(C)[C@H]4CC(=O)[C@]3(C)[C@H]1[C@@H]2C
[1]
  cell viability (log2): 0.102
[2]
  cell viability (log2): -0.00894
[3]
  cell viability (log2): 0.127
[4]
  cell viability (log2): 0.0766

## Nc1ncc2[nH]cnc2n1
[5]
  cell viability (log2): 0.156
[6]
  cell viability (log2): 0.0178
[1]
  cell viability (log2): 0.22
[2]
  cell viability (log2): 0.0137
[3]
  cell viability (log2): -0.0954 (active)
[4]
  cell viability (log2): 0.025
[7]
  cell viability (log2): -0.0198
[8]
  cell viability (log2): 0.0477

## Nc1ncnc2nc[nH]c12
[9]
  cell viability (log2): -0.0276
[10]
  cell viability (log2): 0.0358
[1]
  cell viability (log2): -0.00904
[2]
  cell viability (log2): 0.112
[11]
  cell viability (log2): 0.0266
[12]
  cell viability (log2): 0.0376
[13]
  cell viability (log2): 0.0356
[14]
  cell viability (log2): 0.0359
[3]
  cell viability (log2): 0.0839
[4]
  cell viability (log2): 0.087
[15]
  cell viability (log2): -0.0229
[16]
  cell viability (log2): 0.045
[17]
  cell viability (log2): -0.016
[18]
  cell viability (log2): 0.0209
[19]
  cell viability (log2): 0.0262
[20]
  cell viability (log2): 0.0745

## Nc1nc(OCc2ccccc2)c2[nH]cnc2n1
[21]
  cell viability (log2): 0.21
[22]
  cell viability (log2): 0.111
[23]
  cell viability (log2): 0.106
[24]
  cell viability (log2): 0.0266

## CN1CCC[C@@H]1c1cccnc1
[21]
  cell viability (log2): 0.0881
[22]
  cell viability (log2): 0.0848
[23]
  cell viability (log2): 0.112
[24]
  cell viability (log2): 0.123

## C[C@H](C[C@@H](O)[C@@H]1OC1(C)C)[C@@H]1CC[C@]2(C)C3=CC[C@H]4C(C)(C)C(=O)CC[C@]4(C)[C@H]3CC[C@@]12C
[1]
  cell viability (log2): 0.0762
[2]
  cell viability (log2): 0.064
[3]
  cell viability (log2): 0.0491
[4]
  cell viability (log2): 0.136

## Nc1nccc2c1ncn2[C@@H]1O[C@H](CO)[C@@H](O)[C@H]1O
[21]
  cell viability (log2): 0.199
[22]
  cell viability (log2): 0.0735
[23]
  cell viability (log2): 0.0748
[24]
  cell viability (log2): 0.125

## Nc1ncnc2c1c(I)cn2[C@@H]1O[C@H](CO)[C@@H](O)[C@H]1O
[5]
  cell viability (log2): 0.145
[6]
  cell viability (log2): -0.151
[1]
  cell viability (log2): -0.0341
[2]
  cell viability (log2): -0.172
[3]
  cell viability (log2): -1.08 (active)
[4]
  cell viability (log2): -0.349 (active)
[7]
  cell viability (log2): -2.42 (active)
[8]
  cell viability (log2): -2.11 (active)

## Nc1ncnc2c1ncn2C1CCCO1 (configuration not stated)
[21]
  cell viability (log2): -0.183 (active)
[22]
  cell viability (log2): -0.136 (active)
[23]
  cell viability (log2): -0.771 (active)
[24]
  cell viability (log2): -0.568 (active)

## Nc1ncnc2c1ncn2[C@@H]1O[C@H](CO)[C@@H](O)[C@@H]1O
0.025 µM, library screen: screen2, EWS-FLI1 expression: high (no doxycycline)
  cell viability (log2): 0.125
0.025 µM, library screen: screen2, EWS-FLI1 expression: low (doxycycline-induced shRNA knockdown)
  cell viability (log2): 0.0247
[9]
  cell viability (log2): 0.0965
[10]
  cell viability (log2): 0.0781
[21]
  cell viability (log2): 0.146
[22]
  cell viability (log2): 0.0437
[11]
  cell viability (log2): 0.134
[12]
  cell viability (log2): 0.0881
[13]
  cell viability (log2): 0.113
[14]
  cell viability (log2): 0.0711
[23]
  cell viability (log2): 0.229
[24]
  cell viability (log2): 0.0883
[15]
  cell viability (log2): 0.122
[16]
  cell viability (log2): 0.114
[17]
  cell viability (log2): 0.0774
[18]
  cell viability (log2): 0.127
25 µM, library screen: screen2, EWS-FLI1 expression: high (no doxycycline)
  cell viability (log2): 0.0602
25 µM, library screen: screen2, EWS-FLI1 expression: low (doxycycline-induced shRNA knockdown)
  cell viability (log2): 0.0701
[19]
  cell viability (log2): 0.0148
[20]
  cell viability (log2): 0.128

## Nc1nc(F)nc2c1ncn2[C@@H]1O[C@H](CO)[C@@H](O)[C@@H]1O
[9]
  cell viability (log2): -0.0149
[10]
  cell viability (log2): 0.0418
[11]
  cell viability (log2): 0.0122
[12]
  cell viability (log2): 0.0299
[13]
  cell viability (log2): -0.0547
[14]
  cell viability (log2): 0.0332
[15]
  cell viability (log2): 0.0695
[16]
  cell viability (log2): 0.0196
[17]
  cell viability (log2): 0.023
[18]
  cell viability (log2): 0.0649
[19]
  cell viability (log2): 0.0762
[20]
  cell viability (log2): 0.0699

## Nc1ncnc2c1ncn2[C@@H]1O[C@H](CO)[C@@H](O)[C@H]1O
[9]
  cell viability (log2): 0.0648
[10]
  cell viability (log2): 0.118
[1]
  cell viability (log2): 0.105
[2]
  cell viability (log2): 0.0646
[21]
  cell viability (log2): -0.195 (active)
[22]
  cell viability (log2): 0.0787
[11]
  cell viability (log2): 0.108
[12]
  cell viability (log2): 0.149
[13]
  cell viability (log2): 0.0961
[14]
  cell viability (log2): 0.106
[3]
  cell viability (log2): 0.129
[4]
  cell viability (log2): 0.198
[23]
  cell viability (log2): 0.141
[24]
  cell viability (log2): 0.177
[15]
  cell viability (log2): 0.133
[16]
  cell viability (log2): 0.0552
[17]
  cell viability (log2): 0.0565
[18]
  cell viability (log2): 0.0635
[19]
  cell viability (log2): 0.137
[20]
  cell viability (log2): 0.158

## Nc1ncnc2c1ncn2C1CCCC1
[21]
  cell viability (log2): 0.222
[22]
  cell viability (log2): 0.00723
[23]
  cell viability (log2): 0.162
[24]
  cell viability (log2): 0.101

## Nc1ncnc2c1ncn2C1OC(C(=O)NC2CC2)C(O)C1O (configuration not stated)
[21]
  cell viability (log2): 0.208
[22]
  cell viability (log2): 0.0695
[23]
  cell viability (log2): 0.136
[24]
  cell viability (log2): 0.0888

## CNc1ncnc2c1ncn2[C@@H]1O[C@H](CO)[C@@H](O)[C@H]1O
[21]
  cell viability (log2): 0.104
[22]
  cell viability (log2): 0.0674
[23]
  cell viability (log2): 0.0505
[24]
  cell viability (log2): 0.098
